Measured values published in PubChem BioAssay (NCI).
Compounds without any hit were thinned out: in the full panel of roughly 79,000, 15% have a hit. Values without a mark were called inactive. Calls of active or inactive are those of the source. No stated cut-off is given here; in the data, active means growth inhibition above about 70%; inactive means the rest.

How the values were obtained:
[1] = NCI Yeast Anticancer Drug Screen. Data for the rad52 strain (AID 147);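 further: 0% = growth of vehicle-treated control cultures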; conditions: S. cerevisiae rad52 mutant growth inhibition, stronger effect = higher value
Outline: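 Measured: yeast growth inhibition. System: strain with a defined DNA damage repair alteration. Reference: vehicle-treated control cultures.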

[2] = NCI Yeast Anticancer Drug Screen. Data for the wt1 strain (AID 149);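 further: 0% = growth of vehicle-treated wt1 cultures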; conditions: S. cerevisiae wt1 strain (SPY 50644) growth inhibition, stronger effect = higher value
Outline: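 The wt1 strain was treated with compounds, and growth was compared with vehicle-treated cultures to give inhibition.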

[3] = NCI Yeast Anticancer Drug Screen. Data for the rad50EPP+ strain (AID 151);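 further: 0% = growth of vehicle-treated control cultures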; conditions: S. cerevisiae rad50 mutant strain, stronger effect = higher value
Outline: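 One strain with a rad50 alteration (rad50EPP+) was compound-treated, its growth then compared to that of vehicle controls.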

[4] = NCI Yeast Anticancer Drug Screen. Data for the mgt1 strain (AID 153); conditions: S. cerevisiae mgt1 mutant growth inhibition, stronger effect = higher value
Outline: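 After exposure of the mgt1 yeast mutant to compound, growth was measured and reported as inhibition compared with vehicle controls.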

[5] = NCI Yeast Anticancer Drug Screen. Data for the rad50 strain (AID 155);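 further: 0% = growth of vehicle-only cultures of the same strain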; conditions: S. cerevisiae rad50 strain growth inhibition, stronger effect = higher value
Outline: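 Cells are treated with compound, grown, and their growth is then scored against vehicle-only cultures of the same repair-deficient yeast strain.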

[6] = NCI Yeast Anticancer Drug Screen. Data for the mec2-1 strain (AID 157); conditions: S. cerevisiae mec2-1 strain, stronger effect = higher value
Outline: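 Test agents were screened against the mec2-1 yeast strain, with defined DNA repair or cell cycle alteration. Growth was scored as inhibition against vehicle-only controls.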

[7] = NCI Yeast Anticancer Drug Screen. Data for the rad14 strain (AID 159);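 further: 0% = growth of vehicle-treated control cultures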; conditions: S. cerevisiae rad14 strain growth inhibition, stronger effect = higher value
Outline: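 Readout: yeast growth inhibition, referenced to vehicle-only cultures. Strain bears a defined alteration in DNA damage repair.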

[8] = NCI Yeast Anticancer Drug Screen. Data for the sgs1 mgt1 strain (AID 161);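 further: 0% = growth of cultures given vehicle only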; conditions: S. cerevisiae sgs1 mgt1 strain, stronger effect = higher value
Outline: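 Mutant yeast exposed to compound; growth scored against vehicle-only wells.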

[9] = NCI Yeast Anticancer Drug Screen. Data for the CLN2oe strain (AID 163);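 further: 0% = growth of vehicle-only control cultures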; conditions: S. cerevisiae CLN2oe strain, stronger effect = higher value
Outline: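 Here, growth inhibition in a cell-cycle-altered yeast strain after compound exposure was quantified against vehicle control growth.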

[10] = NCI Yeast Anticancer Drug Screen. Data for the cln2 rad14 strain (AID 165);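 further: 0% = growth equal to vehicle treated cultures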; conditions: S. cerevisiae cln2 rad14 strain, stronger effect = higher value
Outline: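 Growth of compound-exposed yeast (cln2 rad14 genotype) measured and expressed as inhibition relative to vehicle.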

[11] = NCI Yeast Anticancer Drug Screen. Data for the bub3 strain (AID 167); conditions: S. cerevisiae bub3 mutant strain, stronger effect = higher value
Outline: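 Part of a panel of yeast mutants defective in DNA damage repair or cell cycle regulation. Each strain is grown with compound, and inhibition is calculated relative to solvent-treated cultures.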

[12] = NCI Yeast Anticancer Drug Screen. Data for the wt2 strain (AID 169);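 further: 0% = growth of vehicle-treated yeast cultures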; conditions: S. cerevisiae wt2 strain growth inhibition, stronger effect = higher value
Outline: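 Genetically defined yeast strains from a DNA-repair/cell-cycle panel were used. Compound-exposed yeast growth was measured, and the inhibition was calculated relative to vehicle treatment.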

[13] = NCI Yeast Anticancer Drug Screen. Data for the mlh1 strain (AID 171);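 further: 0% = growth of vehicle-treated control cultures of the same strain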; conditions: S. cerevisiae mlh1 strain growth inhibition, stronger effect = higher value
Outline: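 Here the genetically defined yeast mutant is grown with each compound, and the extent to which its growth falls below that of vehicle-exposed cells is reported.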

[14] = NCI Yeast Anticancer Drug Screen. Data for the sgs1 strain (AID 173);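 further: 0% = growth of vehicle-only control cultures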; conditions: S. cerevisiae sgs1 mutant, stronger effect = higher value
Outline: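 Relative growth inhibition, referenced to vehicle, was determined in a yeast strain with a defined alteration affecting DNA damage repair or cell cycle control after compound exposure.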

[15] = NCI Yeast Anticancer Drug Screen. Data for the mlh1 rad18 strain (AID 175); conditions: S. cerevisiae mlh1 rad18 strain growth inhibition, stronger effect = higher value
Outline: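 In this whole-cell yeast screen, a strain with altered DNA damage repair is challenged with compound, and its growth is measured against matched vehicle-treated controls.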

[16] = NCI Yeast Anticancer Drug Screen. Data for the rad18 strain (AID 177); conditions: S. cerevisiae rad18 mutant growth inhibition, stronger effect = higher value
Outline: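 Screen uses a yeast strain with a defined lesion in DNA damage repair; compound effect is read as loss of growth compared to untreated vehicle cultures.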

[17] = at 5.0 µM (retest, dose inferred, filed as 0.5)
[18] = at 50.0 µM (retest, dose inferred, filed as 5.0)

CCN(CC)CCNc1ccc2nc(C)n3c4ccc(OC)cc4c(=O)c1c23
growth inhibition ([1]; at 1.2 µM): 22%
growth inhibition ([1]; at 3.7 µM): 47%
growth inhibition ([1]; at 11.0 µM): 58%
growth inhibition ([1]; at 33.0 µM): 75% (active)
growth inhibition ([1]; at 100.0 µM): 83% (active)
growth inhibition ([2]; at 1.2 µM): 27%
growth inhibition ([2]; at 3.7 µM): 21%
growth inhibition ([2]; at 11.0 µM): 28%
growth inhibition ([2]; at 33.0 µM): 15%
growth inhibition ([2]; at 100.0 µM): 21%
growth inhibition ([3]; at 1.2 µM): 9%
growth inhibition ([3]; at 3.7 µM): 9%
growth inhibition ([3]; at 11.0 µM): 3%
growth inhibition ([3]; at 33.0 µM): 17%
growth inhibition ([3]; at 100.0 µM): 31%
growth inhibition ([4]; at 1.2 µM): 36%
growth inhibition ([4]; at 3.7 µM): 27%
growth inhibition ([4]; at 11.0 µM): 18%
growth inhibition ([4]; at 33.0 µM): 26%
growth inhibition ([4]; at 100.0 µM): 16%
growth inhibition ([5]; at 1.2 µM): 41%
growth inhibition ([5]; at 3.7 µM): 45%
growth inhibition [5, 17]: 84% (active)
growth inhibition ([5]; at 11.0 µM): 63%
growth inhibition ([5]; at 33.0 µM): 82% (active)
growth inhibition [5, 18]: 95% (active)
growth inhibition ([5]; at 50.0 µM): -12.5%
growth inhibition ([5]; at 100.0 µM): 87% (active)
growth inhibition ([6]; at 1.2 µM): 32%
growth inhibition ([6]; at 3.7 µM): 39%
growth inhibition [6, 17]: 16%
growth inhibition ([6]; at 11.0 µM): 37%
growth inhibition ([6]; at 33.0 µM): 40%
growth inhibition [6, 18]: 52%
growth inhibition ([6]; at 50.0 µM): 22.8%
growth inhibition ([6]; at 100.0 µM): 32%
growth inhibition ([7]; at 1.2 µM): 33%
growth inhibition ([7]; at 3.7 µM): 24%
growth inhibition ([7]; at 11.0 µM): 27%
growth inhibition ([7]; at 33.0 µM): 30%
growth inhibition ([7]; at 100.0 µM): 48%
growth inhibition [8, 17]: 13%
growth inhibition [8, 18]: 41%
growth inhibition ([8]; at 50.0 µM): 18.3%
growth inhibition ([9]; at 1.2 µM): 1%
growth inhibition ([9]; at 3.7 µM): 15%
growth inhibition ([9]; at 11.0 µM): 17%
growth inhibition ([9]; at 33.0 µM): 21%
growth inhibition ([9]; at 100.0 µM): 17%
growth inhibition [10, 17]: 25%
growth inhibition [10, 18]: 45%
growth inhibition ([10]; at 50.0 µM): 28.1%
growth inhibition ([11]; at 1.2 µM): 11%
growth inhibition ([11]; at 3.7 µM): 2%
growth inhibition [11, 17]: -31%
growth inhibition ([11]; at 11.0 µM): -3%
growth inhibition ([11]; at 33.0 µM): 16%
growth inhibition [11, 18]: 39%
growth inhibition ([11]; at 50.0 µM): 16.4%
growth inhibition ([11]; at 100.0 µM): 5%
growth inhibition ([12]; at 1.2 µM): -22%
growth inhibition ([12]; at 3.7 µM): -25%
growth inhibition ([12]; at 11.0 µM): -24%
growth inhibition ([12]; at 33.0 µM): -15%
growth inhibition ([12]; at 100.0 µM): -25%
growth inhibition ([13]; at 1.2 µM): 36%
growth inhibition ([13]; at 3.7 µM): 27%
growth inhibition ([13]; at 11.0 µM): 18%
growth inhibition ([13]; at 33.0 µM): 26%
growth inhibition ([13]; at 100.0 µM): 16%
growth inhibition ([14]; at 1.2 µM): 27%
growth inhibition ([14]; at 3.7 µM): 27%
growth inhibition ([14]; at 11.0 µM): 26%
growth inhibition ([14]; at 33.0 µM): 8%
growth inhibition ([14]; at 100.0 µM): 25%
growth inhibition [15, 17]: 29%
growth inhibition [15, 18]: 56%
growth inhibition ([15]; at 50.0 µM): 77.4% (active)
growth inhibition ([16]; at 1.2 µM): 34%
growth inhibition ([16]; at 3.7 µM): 41%
growth inhibition ([16]; at 11.0 µM): 57%
growth inhibition ([16]; at 33.0 µM): 66%
growth inhibition ([16]; at 100.0 µM): 74% (active)

[N-]=[N+]=NC1(c2ccccc2)C(=O)Nc2ccccc2C1=O (stereo unspecified)
growth inhibition ([1]; at 1.2 µM): -2%
growth inhibition ([1]; at 3.7 µM): 0%
growth inhibition ([1]; at 11.0 µM): 4%
growth inhibition ([1]; at 33.0 µM): 20%
growth inhibition ([1]; at 100.0 µM): 49%
growth inhibition ([2]; at 1.2 µM): -4%
growth inhibition ([2]; at 3.7 µM): -2%
growth inhibition ([2]; at 11.0 µM): -3%
growth inhibition ([2]; at 33.0 µM): 4%
growth inhibition ([2]; at 100.0 µM): 22%
growth inhibition ([3]; at 1.2 µM): 0%
growth inhibition ([3]; at 3.7 µM): 3%
growth inhibition ([3]; at 11.0 µM): 6%
growth inhibition ([3]; at 33.0 µM): 9%
growth inhibition ([3]; at 100.0 µM): 7%
growth inhibition ([4]; at 1.2 µM): -3%
growth inhibition ([4]; at 3.7 µM): -6%
growth inhibition ([4]; at 11.0 µM): 8%
growth inhibition ([4]; at 33.0 µM): 2%
growth inhibition ([4]; at 100.0 µM): 27%
growth inhibition ([5]; at 1.2 µM): -4%
growth inhibition ([5]; at 3.7 µM): -2%
growth inhibition [5, 17]: -4%
growth inhibition ([5]; at 11.0 µM): -20%
growth inhibition ([5]; at 33.0 µM): 17%
growth inhibition [5, 18]: 14%
growth inhibition ([5]; at 50.0 µM): 67%
growth inhibition ([5]; at 100.0 µM): 37%
growth inhibition ([6]; at 1.2 µM): 2%
growth inhibition ([6]; at 3.7 µM): 2%
growth inhibition [6, 17]: -23%
growth inhibition ([6]; at 11.0 µM): 6%
growth inhibition ([6]; at 33.0 µM): 19%
growth inhibition [6, 18]: 1%
growth inhibition ([6]; at 50.0 µM): 81.3% (active)
growth inhibition ([6]; at 100.0 µM): 33%
growth inhibition ([7]; at 1.2 µM): -3%
growth inhibition ([7]; at 3.7 µM): -1%
growth inhibition ([7]; at 11.0 µM): 8%
growth inhibition ([7]; at 33.0 µM): 12%
growth inhibition ([7]; at 100.0 µM): 21%
growth inhibition [8, 17]: -20%
growth inhibition [8, 18]: 16%
growth inhibition ([8]; at 50.0 µM): 67.7%
growth inhibition ([9]; at 1.2 µM): -5%
growth inhibition ([9]; at 3.7 µM): -5%
growth inhibition ([9]; at 11.0 µM): 3%
growth inhibition ([9]; at 33.0 µM): 35%
growth inhibition ([9]; at 100.0 µM): 61%
growth inhibition [10, 17]: -3%
growth inhibition [10, 18]: 29%
growth inhibition ([10]; at 50.0 µM): 81.1% (active)
growth inhibition ([11]; at 1.2 µM): -4%
growth inhibition ([11]; at 3.7 µM): -1%
growth inhibition [11, 17]: -28%
growth inhibition ([11]; at 11.0 µM): 18%
growth inhibition ([11]; at 33.0 µM): 41%
growth inhibition [11, 18]: 61%
growth inhibition ([11]; at 50.0 µM): 75.5% (active)
growth inhibition ([11]; at 100.0 µM): 59%
growth inhibition ([12]; at 1.2 µM): -3%
growth inhibition ([12]; at 3.7 µM): -2%
growth inhibition ([12]; at 11.0 µM): 1%
growth inhibition ([12]; at 33.0 µM): 13%
growth inhibition ([12]; at 100.0 µM): 22%
growth inhibition ([13]; at 1.2 µM): -2%
growth inhibition ([13]; at 3.7 µM): -5%
growth inhibition ([13]; at 11.0 µM): 1%
growth inhibition ([13]; at 33.0 µM): 12%
growth inhibition ([13]; at 100.0 µM): 17%
growth inhibition ([14]; at 1.2 µM): -1%
growth inhibition ([14]; at 3.7 µM): 2%
growth inhibition ([14]; at 11.0 µM): 9%
growth inhibition ([14]; at 33.0 µM): 27%
growth inhibition ([14]; at 100.0 µM): 39%
growth inhibition [15, 17]: -22%
growth inhibition [15, 18]: 46%
growth inhibition ([15]; at 50.0 µM): 58%
growth inhibition ([16]; at 1.2 µM): -2%
growth inhibition ([16]; at 3.7 µM): 1%
growth inhibition ([16]; at 11.0 µM): 7%
growth inhibition ([16]; at 33.0 µM): 19%
growth inhibition ([16]; at 100.0 µM): 50%
